This is an account of results in the supplement of paper PMC9794691.

Test in all cases: area under confluence curve of osimertinib + compound combination regimen (DTP regrowth); compare to osimertinib-only DTP control AUC of the same experiment (AUC (confluence x time, arbitrary))
One experiment deals with PC9. The essentials: (§1)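 The area under the IncuCyte confluence–time curve, calculated in Prism and taken as the median of triplicates where available, is the value reported. It was measured in EGFR-mutant NSCLC lines that received the EGFR inhibitor either alone, followed by a test compound, or together with a fixed-dose test compound until the persister stage (10–21 days) and then drug-free medium. Medium was refreshed every 3–4 days until the inhibitor-only wells were confluent again.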

A further experiment concerns H1975. Summed up: as §1
For another experiment, the system named is HCC2279. The essentials:
as §1

The next experiment relates to HCC2935. The essentials:
as §1

The next experiment deals with HCC4006. The essentials: as §1
For a further experiment, the system named is HCC827. Summed up: as §1
A further experiment relates to II-18. Summed up: as §1

In the case of `Cc1nc(Nc2n[nH]c3c2CN(C(=O)N[C@H](CN(C)C)c2ccccc2)C3(C)C)c2sccc2n1` + C=CC(=O)Nc1cc(Nc2nccc(-c3cn(C)c4ccccc34)n2)c(OC)cc1N(C)CCN(C)C [osimertinib], the “area under confluence curve” value in the experiment on PC9 (test compound dose 100 nM, dosing schedule: sequential, osimertinib-only DTP control AUC in same experiment: 14258, DMSO control AUC in same experiment: 20347) was found to be 3500; in the experiment with PC9 (test compound dose 100 nM, dosing schedule: upfront, osimertinib-only DTP control AUC in same experiment: 21499, DMSO control AUC in same experiment: 20347) it was 12300.
On to `CN(C)C(=O)c1cc2cnc(Nc3ccc(N4CCNCC4)cn3)nc2n1C1CCCC1` [Ribociclib] + C=CC(=O)Nc1cc(Nc2nccc(-c3cn(C)c4ccccc34)n2)c(OC)cc1N(C)CCN(C)C [osimertinib], for which the “area under confluence curve” value in the experiment on PC9 (test compound dose 300 nM, dosing schedule: sequential, osimertinib-only DTP control AUC in same experiment: 23366, DMSO control AUC in same experiment: 88996) was 13600; in the experiment on PC9 (test compound dose 300 nM, dosing schedule: upfront, osimertinib-only DTP control AUC in same experiment: 29852, DMSO control AUC in same experiment: 88996), 20500.
`CS(=O)(=O)CCNCc1ccc(-c2ccc3ncnc(Nc4ccc(OCc5cccc(F)c5)c(Cl)c4)c3c2)o1` [Lapatinib] + C=CC(=O)Nc1cc(Nc2nccc(-c3cn(C)c4ccccc34)n2)c(OC)cc1N(C)CCN(C)C [osimertinib]: the “area under confluence curve” value in the experiment with PC9 (test compound dose 1000 nM, dosing schedule: sequential, osimertinib-only DTP control AUC in same experiment: 16279, DMSO control AUC in same experiment: 29345) was 21600; in the experiment with PC9 (test compound dose 1000 nM, dosing schedule: upfront, osimertinib-only DTP control AUC in same experiment: 19769, DMSO control AUC in same experiment: 29345), 18300.
As for `CNC(=O)c1cccc(-c2ccc3c(N4CCOC[C@@H]4C)nc(N4CCOC[C@@H]4C)nc3n2)c1` + C=CC(=O)Nc1cc(Nc2nccc(-c3cn(C)c4ccccc34)n2)c(OC)cc1N(C)CCN(C)C [osimertinib], the “area under confluence curve” value was found to be 6580 with PC9 (test compound dose 100 nM, dosing schedule: sequential, osimertinib-only DTP control AUC in same experiment: 13052, DMSO control AUC in same experiment: 28334) and 14800 in the experiment on PC9 (test compound dose 100 nM, dosing schedule: upfront, osimertinib-only DTP control AUC in same experiment: 17920, DMSO control AUC in same experiment: 28334).
For `Cc1onc(C(=O)N2CCN(C(c3ccc(Cl)cc3)c3ccc(Cl)cc3)CC2)c1[N+](=O)[O-]` + C=CC(=O)Nc1cc(Nc2nccc(-c3cn(C)c4ccccc34)n2)c(OC)cc1N(C)CCN(C)C [osimertinib], the “area under confluence curve” value in the experiment with PC9 (test compound dose 1000 nM, dosing schedule: sequential, osimertinib-only DTP control AUC in same experiment: 8716, DMSO control AUC in same experiment: 45737) worked out at 823; in the experiment on PC9 (test compound dose 1000 nM, dosing schedule: upfront, osimertinib-only DTP control AUC in same experiment: 11096, DMSO control AUC in same experiment: 45737), 19300.
`COc1nn(C)cc1Nc1nccc(-c2c[nH]c3c(NC(=O)[C@@H](C)N4CCN(C)CC4)cccc23)n1` + C=CC(=O)Nc1cc(Nc2nccc(-c3cn(C)c4ccccc34)n2)c(OC)cc1N(C)CCN(C)C [osimertinib]: the “area under confluence curve” value was found to be 19800 in the experiment on H1975 (test compound dose 1000 nM, dosing schedule: sequential, osimertinib-only DTP control AUC in same experiment: 22968, DMSO control AUC in same experiment: 15857); 18200 in the experiment with H1975 (test compound dose 1000 nM, dosing schedule: upfront, osimertinib-only DTP control AUC in same experiment: 27164, DMSO control AUC in same experiment: 15857); 23400 in the experiment with HCC2279 (test compound dose 1000 nM, dosing schedule: sequential, osimertinib-only DTP control AUC in same experiment: 26096, DMSO control AUC in same experiment: 14404); 31200 in the experiment with HCC2279 (test compound dose 1000 nM, dosing schedule: upfront, osimertinib-only DTP control AUC in same experiment: 33120, DMSO control AUC in same experiment: 14404); 20700 in the experiment on HCC2935 (test compound dose 1000 nM, dosing schedule: sequential, osimertinib-only DTP control AUC in same experiment: 22314, DMSO control AUC in same experiment: 19215); 31500 in the experiment on HCC2935 (test compound dose 1000 nM, dosing schedule: upfront, osimertinib-only DTP control AUC in same experiment: 29846, DMSO control AUC in same experiment: 19215). The “area under confluence curve” value in the experiment with HCC4006 (test compound dose 1000 nM, dosing schedule: sequential, osimertinib-only DTP control AUC in same experiment: 12791, DMSO control AUC in same experiment: 18415) is 12900; in the experiment with HCC4006 (test compound dose 1000 nM, dosing schedule: upfront, osimertinib-only DTP control AUC in same experiment: 17269, DMSO control AUC in same experiment: 18415), 18700; with HCC827 (test compound dose 1000 nM, dosing schedule: sequential, osimertinib-only DTP control AUC in same experiment: 15330, DMSO control AUC in same experiment: 21320), 10400; in the experiment with HCC827 (test compound dose 1000 nM, dosing schedule: upfront, osimertinib-only DTP control AUC in same experiment: 20798, DMSO control AUC in same experiment: 21320) it was 15000; in the experiment on II-18 (test compound dose 1000 nM, dosing schedule: sequential, osimertinib-only DTP control AUC in same experiment: 8624, DMSO control AUC in same experiment: 11834), 1310; in the experiment on II-18 (test compound dose 1000 nM, dosing schedule: upfront, osimertinib-only DTP control AUC in same experiment: 10856, DMSO control AUC in same experiment: 11834), 1640. Also, the “area under confluence curve” value in the experiment with PC9 (test compound dose 1000 nM, dosing schedule: sequential, osimertinib-only DTP control AUC in same experiment: 10968, DMSO control AUC in same experiment: 21594) worked out at 8030; in the experiment with PC9 (test compound dose 1000 nM, dosing schedule: upfront, osimertinib-only DTP control AUC in same experiment: 17834, DMSO control AUC in same experiment: 21594), 15000.
In the case of `Cc1[nH]nc(C(F)(F)F)c1Cc1sc2c(c1C(=O)N1C[C@](C)(O)CO1)c(=O)n(C)c(=O)n2C(C)C` + C=CC(=O)Nc1cc(Nc2nccc(-c3cn(C)c4ccccc34)n2)c(OC)cc1N(C)CCN(C)C [osimertinib], the “area under confluence curve” value with PC9 (test compound dose 1000 nM, dosing schedule: sequential, osimertinib-only DTP control AUC in same experiment: 10725, DMSO control AUC in same experiment: 30578) was found to be 18600; in the experiment on PC9 (test compound dose 1000 nM, dosing schedule: upfront, osimertinib-only DTP control AUC in same experiment: 10245, DMSO control AUC in same experiment: 30578), 11200.
Turning to `NC1(C(=O)N[C@@H](CCO)c2ccc(Cl)cc2)CCN(c2nc[nH]c3nccc2-3)CC1` [Capivasertib] + C=CC(=O)Nc1cc(Nc2nccc(-c3cn(C)c4ccccc34)n2)c(OC)cc1N(C)CCN(C)C [osimertinib], the “area under confluence curve” value turned out to be 1840 in the experiment with H1975 (test compound dose 300 nM, dosing schedule: sequential, osimertinib-only DTP control AUC in same experiment: 9919, DMSO control AUC in same experiment: 26010); 3990 in the experiment with H1975 (test compound dose 300 nM, dosing schedule: upfront, osimertinib-only DTP control AUC in same experiment: 15327, DMSO control AUC in same experiment: 26010); 13700 with HCC2279 (test compound dose 300 nM, dosing schedule: sequential, osimertinib-only DTP control AUC in same experiment: 20224, DMSO control AUC in same experiment: 29252); 38900 with HCC2279 (test compound dose 300 nM, dosing schedule: upfront, osimertinib-only DTP control AUC in same experiment: 43517, DMSO control AUC in same experiment: 29252); 5940 with HCC2935 (test compound dose 300 nM, dosing schedule: sequential, osimertinib-only DTP control AUC in same experiment: 9121, DMSO control AUC in same experiment: 11459); 10300 in the experiment with HCC2935 (test compound dose 300 nM, dosing schedule: upfront, osimertinib-only DTP control AUC in same experiment: 12748, DMSO control AUC in same experiment: 11459). In addition, the “area under confluence curve” value in the experiment with HCC4006 (test compound dose 300 nM, dosing schedule: sequential, osimertinib-only DTP control AUC in same experiment: 22375, DMSO control AUC in same experiment: 16794) came to 17000; in the experiment with HCC4006 (test compound dose 300 nM, dosing schedule: upfront, osimertinib-only DTP control AUC in same experiment: 24440, DMSO control AUC in same experiment: 16794), 12500; in the experiment on HCC827 (test compound dose 300 nM, dosing schedule: sequential, osimertinib-only DTP control AUC in same experiment: 8266, DMSO control AUC in same experiment: 27404), 5490; in the experiment with HCC827 (test compound dose 300 nM, dosing schedule: upfront, osimertinib-only DTP control AUC in same experiment: 13929, DMSO control AUC in same experiment: 27404), 9340; with II-18 (test compound dose 300 nM, dosing schedule: sequential, osimertinib-only DTP control AUC in same experiment: 3520, DMSO control AUC in same experiment: 13556), 3590; in the experiment with II-18 (test compound dose 300 nM, dosing schedule: upfront, osimertinib-only DTP control AUC in same experiment: 6532, DMSO control AUC in same experiment: 13556), 2040. Besides, the “area under confluence curve” value turned out to be 1390 with PC9 (test compound dose 300 nM, dosing schedule: sequential, osimertinib-only DTP control AUC in same experiment: 3562, DMSO control AUC in same experiment: 31840); 2030 with PC9 (test compound dose 300 nM, dosing schedule: sequential, osimertinib-only DTP control AUC in same experiment: 10725, DMSO control AUC in same experiment: 30578); 2150 in the experiment with PC9 (test compound dose 300 nM, dosing schedule: sequential, osimertinib-only DTP control AUC in same experiment: 12535, DMSO control AUC in same experiment: 43316); 9240 in the experiment on PC9 (test compound dose 300 nM, dosing schedule: upfront, osimertinib-only DTP control AUC in same experiment: 10245, DMSO control AUC in same experiment: 30578); 14600 in the experiment with PC9 (test compound dose 300 nM, dosing schedule: upfront, osimertinib-only DTP control AUC in same experiment: 15354, DMSO control AUC in same experiment: 43316); 13200 with PC9 (test compound dose 300 nM, dosing schedule: upfront, osimertinib-only DTP control AUC in same experiment: 19015, DMSO control AUC in same experiment: 31840).
